SMARCA2 activ = SMARCA2 function activation, primary screen | MG213 cells, MMTV-luciferase reporter, dexamethasone, overnight | activation, % at 9.1 µM | actives 1% (n = 370,000) | AID 652017; in the data active means activation above about 7.8%;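 further: 0% = vehicle wells and 100% = reference activator wells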
proKLK7 act = activates the human kallikrein-7 zymogen | purified proKLK7, EDANS-DABCYL substrate fluorescence; 100% is mature enzyme control, 0% vehicle | activation, % at 7 µM | actives 0.9% (n = 370,000) | P49862;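 active means activation above the mean of all tested compounds plus 3 SD, computed per campaign excluding outliers beyond control limits, cut at about 13% in these data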
Target sequence (P49862 whole entry, looked up): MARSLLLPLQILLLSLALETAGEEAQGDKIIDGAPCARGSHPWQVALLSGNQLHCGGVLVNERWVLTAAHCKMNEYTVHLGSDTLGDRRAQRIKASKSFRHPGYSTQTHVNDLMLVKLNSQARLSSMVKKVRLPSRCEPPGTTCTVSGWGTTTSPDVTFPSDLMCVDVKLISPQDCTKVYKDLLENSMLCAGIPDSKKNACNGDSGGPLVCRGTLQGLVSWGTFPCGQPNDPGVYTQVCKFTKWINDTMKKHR
bovine MsrA act = bovine methionine sulfoxide reductase A activation. purified bovine MsrA, absorbance read-out. actives 0.3% (n = 360,000). activation, % at 10.6 µM; in the data active means activation above about 7.5%;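 further: 0% = vehicle and 100% = reference activator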
MsrA inh = inhibitors of bovine MsrA; purified bovine MsrA, absorbance read-out; inhibition, % at 15.5 µM; actives 0.75% (n = 360,000); AID 651718; in the data active means inhibition above about 4.5%;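 further: 0% = vehicle wells with enzyme and 100% = reference inhibitor wells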
SMARCA2 act conf = confirmation of SMARCA2 (BRM) function activators. shares compounds with SMARCA2 activ. MG213 cells, MMTV-luciferase with dexamethasone, luminescence, overnight; MG213 cells expressing E1A, Rb sequestered; DMSO wells 0%, reference activator 100%. activation, % at 9.1 µM. actives 30% (n = 3,500);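 active means activation above its plate's cutoff, the mean activation of tested wells plus 3 SD, cut at about 7.9% in these data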
GAL4-VP16 Luc = counter-screen for SMARCA2 activators: GAL4-VP16 luciferase reporter activation. activation, % at 9.1 µM. AID 686939. HEK293 GAL4-VP16 pG5luc reporter, luciferase luminescence; scaled: DMSO wells 0%, SAHA wells 100%. actives 41% (n = 3,500). shares compounds with SMARCA2 activ;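 active means activation above the solvent-only control well mean plus 3 SD, averaged across control plates, cut at about 5.2% in these data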
Numbers without * were called inactive; . = not tested or not shown. This is a sample that favours compounds with a hit; in the whole collection about 2.8% have one here.

SMILES	SMARCA2 activ	proKLK7 act	bovine MsrA act	MsrA inh	SMARCA2 act conf	GAL4-VP16 Luc
Cc1ccc(-c2nc(-c3cccnc3)no2)c(C)c1	9.2*	0	-11	0	19*	13*
N/C(CS(=O)(=O)c1ccccn1)=N\OC(=O)c1ccccc1Cl	11*	0	-9	0	3	8.0*
CCN(CC)c1ncnc2c1ncn2[C@H]1CN(Cc2ccccc2)C[C@@H](COC(C)=O)O1	4	0	0	0	.	.
O=C(Nc1cccc(-c2ccc(N3CCOCC3)nn2)c1)c1ccccc1Cl	11*	-3	1	0	14*	10*
CCCc1nc(SCC(=O)c2ccc(F)cc2)c2ccccc2n1	8.3*	-2	-6	0	2	1
O=C(Nc1cccc(-c2ccc(N3CCOCC3)nn2)c1)c1ccc(Cl)cc1	2	-1	-2	1	.	.
COc1ccc(C(=O)NCC2CCN(C(=O)C(=O)c3cccs3)CC2)cc1	-7	0	.	1	.	.
Cc1ccc2c(ccc[n+]2CC(=O)c2ccccc2)c1	12*	-1	-13	1	-4	0
OCC1OC(n2ccc3c(SCc4ccccc4)ncnc32)C(O)C1O (configuration not stated)	9.4*	0	0	1	8	9.6*
O=C(Nc1ccc(Cl)c(Cl)c1)c1ccccc1	3	1	-1	0	.	.
Cc1ccc(OCCSc2nc(N)cc(N)n2)cc1	6	0	-2	-1	.	.
O=C(Nc1ccc(NC(=O)C2CC2)nc1)c1ccccc1F	8.6*	0	-2	-1	8	5.3*
CNC(=S)N1N=C(c2cccs2)CC1c1ccc(F)cc1 (configuration not stated)	-2	0	-2	2	.	.
CN(C)/C=C1\N=C(c2ccc(Cl)cc2Cl)OC1=O	1	1	-2	2	.	.
CCOC(=O)C1=C(N)OC(C)=C(C#N)C1c1ccco1 (configuration not stated)	9.0*	-1	-4	0	1	1
COc1ccc(NC(=O)c2ccc(-c3ccc(C(C)=O)cc3)o2)cn1	12*	4	-5	3	0	4
CCCCOC(=O)Nc1ccc2c(C)cc(=O)oc2c1	6	-2	1	0	.	.
O=c1ccc(Cc2ccccn2)n[nH]1	9.5*	0	-2	0	-3	-2
O=C1OC(c2ccc(Br)cc2)=N/C1=C\N1CCCCC1	0	-1	-4	0	.	.
CCC(=NNc1ccc([N+](=O)[O-])cc1[N+](=O)[O-])c1ccccc1	-4	-1	-4	-1	.	.
N#CCCN(Cc1ccccc1)C(C(=O)NC1CCCCC1)C1CC1 (configuration not stated)	-3	1	-4	2	.	.
Cc1cccc(NC(=O)CNC(=O)COc2cccnc2[N+](=O)[O-])c1C	1	0	-2	0	.	.
CC(C)(C)CC(=O)O/N=C(\N)c1ccccn1	11*	-2	-2	0	8.8*	2
Clc1cccc(CN2CCN(c3ncc(Cc4ccccc4)cn3)CC2)c1Cl	-7	1	.	-1	.	.
CN1C(=O)C2(Nc3ccccc3-c3nc4ccccc4n32)c2ccccc21 (configuration not stated)	4	-1	-3	0	.	.
SMILES	SMARCA2 activ	proKLK7 act	bovine MsrA act	MsrA inh	SMARCA2 act conf	GAL4-VP16 Luc
CCc1c(C)nc2cc(-c3ccc(OC)cc3)[nH]n2c1=O	8.9*	-7	-3	-1	11*	11*
COc1ccc2c(c1)CC/C(=C\c1ccc(C)o1)C2=O	11*	-1	-2	0	18*	14*
CC(=O)Nc1cncc(-c2ccccc2N(C)C)n1	-5	0	3	1	.	.
CCCCNC(=O)c1nc(C2CCN(S(=O)(=O)c3ccccc3C(F)(F)F)CC2)oc1-c1ccccc1	-2	-7	0	0	.	.
O=C(c1ccc(F)cc1)C1CCN(Cc2ccccc2F)CC1	-3	0	4	1	.	.
O=C(/C=C/Nc1ccccc1F)c1ccc(Br)cc1	17*	0	-6	0	4	14*
CC(C)N1CCCCC(NC(=O)c2cccs2)C1=O (configuration not stated)	0	0	.	.	.	.
COc1ccc(N2CCN(C(=O)NCc3cccc(OC)c3)CC2)cc1	-3	0	0	0	.	.
Cc1cccc(OCC(=O)Nc2ccc(C(=O)Nc3ccccc3C(=O)O)cc2)c1	-4	0	-2	0	.	.
CC(COc1ccc(F)cc1)CN1CCC(C(O)(c2ccccc2)c2ccccc2)CC1 (configuration not stated)	-7	0	.	.	.	.
COc1ccc(COc2ccsc2C(=O)Nc2ccc(Cl)c(Cl)c2)cc1	11*	1	2	0	-3	-1
COc1ccc(-c2c(Cc3ccccc3)nc(NC(=O)c3ccccc3F)n2C)cc1	0	0	.	.	.	.
CCc1ccccc1N=Nc1c(N)[nH]n(-c2ccccc2)c1=O	10*	1	.	.	8.1*	6.0*
Nc1nc(SCc2ccccc2)c2[nH]cnc2n1	-2	0	3	2	.	.
O=C(NCCC1=CCCCC1)C1CCCN(S(=O)(=O)c2cccc3cccnc23)C1 (configuration not stated)	10*	-1	1	-1	-5	-1
COc1ccc(CCNC(=O)CN2c3cccc4cccc(c34)S2(=O)=O)cc1OC	-2	1	1	0	.	.
CC(C)NC(=O)Nc1ccc2c(c1)C(=O)N([C@H](C)CO)C[C@H](C)[C@@H](CN(C)Cc1ccc(C(F)(F)F)cc1)OCCCC[C@H](C)O2	-2	0	-1	0	.	.
Cc1ccc(O)c(NC(=O)C2CCCN2C(=O)OCc2ccccc2)c1 (configuration not stated)	9.6*	0	-4	0	-1	1
COc1cccc2c3c(c(=O)[nH]c12)CC(C)(C)O3	12*	1	-4	-1	-1	0
Cc1ccc(-c2ccc(CCC(=O)O)n2NC(N)=S)cc1	8.4*	0	-10	1	-1	1
O=C(NCc1ccco1)c1ccc(CS(=O)c2ccccc2Cl)o1 (configuration not stated)	0	0	-10	0	.	.
Cc1ccccc1NC(=S)N(Cc1ccco1)C(C)c1cccs1 (configuration not stated)	11*	0	-2	0	-4	-1
Cc1occc1C(=O)N/N=C/C=C\c1ccccc1[N+](=O)[O-]	8.9*	0	-4	2	-3	1
COc1ccc(NC2CCCN(C(=O)CN3C(=O)c4ccccc4C3=O)C2)cc1OC (configuration not stated)	8.0*	0	-2	0	-5	1
CC1(C(=O)NS(=O)(=O)c2cccc(F)c2)CCN1C(=O)CCC1CCCC1 (configuration not stated)	-3	-1	-4	-1	.	.
